From PubChem
Many of the other results were omitted from the sample, so hits are more common in it than they were.
ST2 inh = inhibitors of human ST2 (IL1RL1) binding to IL-33; Q01638; AlphaLISA ST2-Fc/biotin-IL-33 interaction, 1 h; inhibition, % for hits at 17 µM; actives 2.3% (n = 78,000); in the data active = inhibition above about 30%
Target sequence (Q01638 whole entry, looked up): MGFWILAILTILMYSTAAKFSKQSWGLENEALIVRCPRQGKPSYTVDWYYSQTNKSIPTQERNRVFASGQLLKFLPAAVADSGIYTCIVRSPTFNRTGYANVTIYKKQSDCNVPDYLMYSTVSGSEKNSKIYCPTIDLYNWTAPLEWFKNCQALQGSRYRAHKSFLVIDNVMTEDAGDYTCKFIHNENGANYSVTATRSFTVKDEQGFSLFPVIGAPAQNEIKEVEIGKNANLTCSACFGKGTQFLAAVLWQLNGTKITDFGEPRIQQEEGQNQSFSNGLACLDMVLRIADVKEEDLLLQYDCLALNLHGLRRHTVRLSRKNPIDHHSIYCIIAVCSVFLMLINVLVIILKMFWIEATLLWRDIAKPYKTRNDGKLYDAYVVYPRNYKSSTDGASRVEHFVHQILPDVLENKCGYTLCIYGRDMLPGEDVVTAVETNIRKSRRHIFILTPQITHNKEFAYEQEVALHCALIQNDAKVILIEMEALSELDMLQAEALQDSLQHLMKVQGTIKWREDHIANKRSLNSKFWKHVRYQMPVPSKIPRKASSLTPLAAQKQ
The depositor's hits bear a star; i = inactive; ! = not confirmed by another sample.

SMILES | ST2 inh
CCCc1cc(-c2cc(NC3CCNCC3)nc3[nH]ccc23)nc(C)n1 | 38.0%*
CC(=O)CSc1nc(-c2cccs2)cc(C(F)(F)F)c1C#N | i
N#CC1=C(N)Oc2n[nH]c(-c3ccc4c(c3)OCO4)c2C1c1ccc(C(F)(F)F)cc1 (centres undefined) | i
O=C(CN1C(=O)/C(=C/c2ccccc2F)Sc2ccccc21)NC1CCCC1 | i
Cc1cc(C)c(S(=O)(=O)N2CCCC2=O)c(C)c1 | i
COc1ccc(C(=O)N[C@H]2C[C@@H](c3nc(-c4ccc(OC(F)(F)F)cc4)no3)N(C)C2)cc1 | i
COc1cc(/C=C2/C(=O)N(c3ccc(Cl)c(Cl)c3)N=C2C)ccc1OCC#N | i
COC(=O)C1CCCCN1C(=O)C1CC(Cc2ccc(F)cc2)=NO1 (centres undefined) | i
Cc1ccc2oc(-c3ccc4c(c3)C(=O)N(CC3CCCO3)C4=O)nc2c1 (centres undefined) | i
O=C(c1ccccc1Cl)N1CCN(c2ccccc2)CC1 | i
Cc1ccc(Cl)cc1Nc1nnc(Cc2ccccc2)c(=O)[nH]1 | i
CCc1ccccc1NS(=O)(=O)c1cc(OC)ccc1OC | i
COC(=O)c1ccc(NC2OC(=O)c3c2ccc(OC)c3OC)cc1 (centres undefined) | i
Cc1nn(-c2ccccc2)c2c1C(c1cccnc1)C(C#N)=C(N)O2 (centres undefined) | i
O=c1/c(=C/c2ccc([N+](=O)[O-])cc2)sc2nnc(-c3ccccc3)n12 | i
CC1=NN(c2cc(C(=O)O)cc(C(=O)O)c2)C(=O)/C1=C\c1ccc(N(C)C)cc1 | 76.0%*
COc1ccc2cc3cc(C(=O)Nc4ccc(C)cc4Cl)oc3nc2c1 | i
COc1ccc(Br)cc1/C=C1\C(=O)N(c2cccc(Cl)c2)N=C1C | i
Cc1cccn2c(=O)c3cc(C(=O)NCC4CCCO4)c(=N)n(CCCn4ccnc4)c3nc12 (centres undefined) | i
CCOc1ccc(N2C(=O)CC(N3CCN(c4ccc(F)cc4)CC3)C2=O)cc1 (centres undefined) | i
COc1ccccc1C1CC(c2ccccc2)=NN1C(=O)c1ccccc1 (centres undefined) | i
N#Cc1ccc(-c2ccncc2)nc1SCc1ccc(F)cc1 | 34.0%*
N#Cc1nc(COc2ccc(Br)cc2)oc1NCCN1CCOCC1 | i
COc1cc(OC)cc(N2C(=O)CC(Sc3ncn[nH]3)C2=O)c1 (centres undefined) | i
Cc1ccc(C(=O)Nc2ccc3c(c2)OCO3)cc1 | 30.0%*!
SMILES | ST2 inh
O[C@@H]1C[C@@H](c2nc(-c3ccc(F)cc3)no2)N(Cc2ccc(OC(F)(F)F)cc2)C1 | 53.0%*
CC1(C2CCC(=O)O2)CC(=O)c2c(O)cc(CO)cc2O1 (centres undefined) | 30.0%*
COc1ccc(N2CC(NC(=O)c3ccco3)CC2=O)cc1 (centres undefined) | i
O=C(Nc1nccs1)c1ccc2snnc2c1 | i
O=[N+]([O-])c1c(Nc2ccccc2)sc2ccccc12 | 37.0%*
COc1ccc(C(C2=C(O)CC(C)(C)CC2=O)C2C(=O)CC(C)(C)CC2=O)cc1CO (centres undefined) | i
CN(Cc1ccccc1)[C@H]1[C@H](O)[C@H](CO)O[C@@H]1CNC1CCCCC1 | i
Cc1nn(Cc2n[nH]c(=O)n2CCc2ccccc2F)c(C)c1C | i
CCN1CCN(Cc2ccc(N(CC)CC)cc2)CC1 | 58.0%*
CCCOc1ccc(-c2nc3s/c(=C\c4ccco4)c(=O)n3n2)cc1 | i
NC(=O)c1cc2cc(Br)ccc2oc1=Nc1ccccc1 | 33.0%*
CCC1Oc2ccccc2N(CC(=O)NCCCN2CCOCC2)C1=O (centres undefined) | i
COc1cccc(OC)c1C(=O)Nc1ccc([N+](=O)[O-])cc1 | i
O=C(Nn1cnnc1)c1ccccc1Cl | 56.0%*
NC(=O)C(=O)NC1CCCN(Cc2ccc(F)cc2)C1 (centres undefined) | i
c1cncc(-c2noc(C3CCCN(Cc4ncc[nH]4)C3)n2)c1 (centres undefined) | i
O=[N+]([O-])c1ccc(N2CCCC2)cc1NCC1CCCO1 (centres undefined) | 30.0%*
Cc1ccccc1NC(=O)c1ccco1 | i
CN(C)c1cc(NC(=O)CN2CCN(C(=O)c3ccccc3)CC2)c2ccccc2n1 | i
CC(C)C(NS(=O)(=O)c1cccs1)C(=O)Nc1cccc(C(F)(F)F)c1 (centres undefined) | i
Cn1c(=O)c2c(SCC(=O)N3CCCC3)nc(-c3ccco3)nc2n(C)c1=O | i
Cc1ccc(N[C@H]2CS(=O)(=O)C[C@H]2O)cc1 | i
CCCc1[nH]nc2c1C(c1c(OC)ccc3ccccc13)C(C#N)=C(N)O2 (centres undefined) | i
CCN(CC)c1ccc(C=Nc2ccc([N+](=O)[O-])cc2OC)c(O)c1 | i
CC1C(=O)C(C)C(c2ccccc2O)NC1c1ccccc1O (centres undefined) | i
SMILES | ST2 inh
COc1ccc2nc3oc(C(=O)Nc4ccc(F)cc4F)cc3cc2c1 | i
COc1cccc(CN2CCCC(O)(CN3CCOCC3)C2=O)c1OC (centres undefined) | i
CCCC(=O)O[C@@H]1[C@H](OC[C@H](O)[C@H](O)CO)O[C@H](COC(C)=O)[C@@H](OC(C)=O)[C@@H]1OC(=O)CCCCCCCCCCCCCO | i
COc1ccc(C(=O)NC2CC(=O)N(c3ccccc3)C2)cc1 (centres undefined) | i
CCn1c(C(C)NC(C)=O)nc2ccccc21 (centres undefined) | i
COc1cccc(C=Nc2ccc(S(=O)(=O)Nc3cc(C)on3)cc2)c1O | i
Cn1c(OCc2cccnc2)nc2c1c(=O)n(Cc1ccc(Cl)cc1)c(=O)n2C | i
Cc1ccc(S(=O)(=O)N=C2C=CC(=O)c3ccccc32)c(C)c1 | 61.0%*
Cc1ccc(S(=O)(=O)C2(C(=O)NCCc3ccc(S(N)(=O)=O)cc3)CC2)cc1 | i
O=C(CC[C@@H]1CNC(=O)[C@@H]2C[C@H](NC(=S)Nc3ccc(Cl)cc3)CN12)NCc1ccccc1 | i
CCC1CCCCN1CCCNC(=O)c1cc2cc3ccc(OC)cc3nc2o1 (centres undefined) | i
Cc1ccc(/C=C(\C#N)c2nc(-c3ccc([N+](=O)[O-])cc3)cs2)cc1 | i
CC1=C[C@@H](CNC(=O)c2ccco2)[C@H](C(C)C)C[C@H]1CC(=O)N(C)Cc1cccnc1 | i
O=C(Cn1c(=O)oc2ccccc21)N1CCCCC1CCn1cccn1 (centres undefined) | i
O=C(O)c1cccc(NC(=O)C(c2ccccc2)c2ccccc2)c1 | i
CCOc1ccc(-c2nc3s/c(=C\C=C\c4ccccc4OC)c(=O)n3n2)cc1 | i
O=C(COc1ccccc1)OCC(=O)N1c2ccccc2Sc2ccccc21 | i
O=C(NCc1ccccc1)N[C@H]1CO[C@H]2[C@@H]1OC[C@@H]2n1nnnc1Oc1ccc2c(c1)OCO2 | i
Cc1ccc(/C=C2\C(=O)NN(c3ccc(Cl)c(Cl)c3)C2=O)s1 | i
COc1ccccc1N1CCN(c2ncnc3sc(C(=O)O)c(C)c23)CC1 | 40.0%*!
O=C(NCCNc1ccc(Cl)cc1[N+](=O)[O-])c1ccc(Br)o1 | i
COc1ccc(CCNC(=O)C2CCC(=O)N(C3CCCC3)C2)cc1 (centres undefined) | i
COCC(=O)Nc1cccc(-c2cccc3ccnn23)c1 | i
O=C(O)CSc1n[nH]c(-c2ccco2)n1 | i
CCN1CCN(C(=O)CCC(=O)Nc2ccc3nc(N4CCOCC4)cc(C)c3c2)CC1 | i
N=c1c2c(-c3ccccc3)c(-c3ccccc3)oc2ncn1CCCO | i
CN(C)c1ccc(/C=C2\SC(N3CCN(CCO)CC3)=NC2=O)cc1 | i
